# According to PubChem BioAssay (NCI):
# Compounds without any hit were thinned out: in the full panel of roughly 83,000, 20% have a hit.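 Testing used 96-well plates and a 48-hour single-concentration exposure. Example: -40 means 40% of the starting cells died.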 Unmarked numbers belong to inactive results. Calls of active or inactive are those of the source. The calls were made as follows: active = growth percent below 10; inactive = the rest.
# Tests used:
# Test in all cases: NCI-60 one-dose screen, 48 h (100 = growth as untreated, 0 = no growth, -100 = all killed)
# Conditions in all cases: 10 µM unless noted
# HCT-15 colon = test system: HCT-15 colon
# HT29 colon = test system: HT29 colon
# SNB-75 CNS = test system: SNB-75 CNS
# SNB-19 CNS = test system: SNB-19 CNS
# U251 CNS = test system: U251 CNS
# PC-3 prostate = test system: PC-3 prostate
# UACC-62 melanoma = test system: UACC-62 melanoma
# LOX IMVI melanoma = test system: LOX IMVI melanoma
# SK-MEL-28 melanoma = test system: SK-MEL-28 melanoma
# SK-MEL-5 melanoma = test system: SK-MEL-5 melanoma
SMILES,growth (HCT-15 colon),growth (HT29 colon),growth (SNB-75 CNS),growth (SNB-19 CNS),growth (U251 CNS),growth (PC-3 prostate),growth (UACC-62 melanoma),growth (LOX IMVI melanoma),growth (SK-MEL-28 melanoma),growth (SK-MEL-5 melanoma) [%]
CCCCCC[n+]1ccc(SCC(=O)n2ccc3ccccc32)c2ccccc21,94.3%,84%,100%,86.8%,94.4%,83.7%,73.3%,91.5%,,
O=c1c2ccccc2cc2n1CCN=C2c1ccccc1,96.6%,104%,94.9%,94.8%,97%,96.5%,96%,101%,112%,
C#C[C@]1(O)CC[C@H]2[C@@H]3CC=C4c5sc(Nc6ncccc6C)nc5CC[C@]4(C)[C@H]3CC[C@@]21C,-1.06% (active),25.4%,-2.92% (active),1.7% (active),3.14% (active),-18.4% (active),-25.9% (active),-78% (active),-78.7% (active),
Cc1ccc2c(n1)C(=O)C(Cl)=C(Nc1cccc(C(=O)OC(C)(C)C)c1)C2=O,47.1%,114%,95.7%,97.6%,88.5%,72%,90.7%,8.98% (active),103%,
Clc1ccc2c(N/N=C/c3c[nH]c4ccccc34)ccnc2c1,-82.7% (active),-72.3% (active),-96.2% (active),-92.4% (active),-84.1% (active),-81% (active),-61.7% (active),-92.9% (active),-92.7% (active),
COC(=O)c1ccc(NC2=C(Cl)C(=O)c3nc(C)ccc3C2=O)cc1,22.7%,90.5%,106%,61.9%,46.9%,57.3%,68.5%,,75.4%,68.4
Cc1ccc(Nc2nc(SC(C)C)nc(-c3ccccc3)c2C#N)cc1,95.1%,101%,91.1%,97.1%,103%,99.9%,95.5%,96.4%,96.8%,
CCCCCN1C(=O)/C(=c2\sc3n(c2=O)C2C(NN=3)N(CC)C(=O)N2CC)c2cccc(C)c21 (stereo not given),19.9%,37.9%,20.5%,53.1%,61%,40%,35.4%,,62.4%,45.5
CN1CCN(c2ccc(Nc3nc(NCCCNS(=O)(=O)c4ccc(F)cc4)c4sccc4n3)cc2)CC1,25.5%,11.4%,78.5%,74.5%,15.7%,60.5%,21.1%,,-42.9% (active),20.5
Oc1[nH]c2ccc(Cl)cc2c1N=Nc1nc(N=Nc2c(O)[nH]c3ccc(Cl)cc23)nc(N2CCCCC2)n1,88.4%,39.3%,95.3%,42.1%,19.8%,19.5%,88.5%,24.6%,97.5%,
CN1CCN(c2ccc(C(=O)/C=C/c3cc(F)cc(C(F)(F)F)c3)cc2)CC1,27.5%,15.9%,59.9%,81.7%,51.4%,60.2%,82.8%,7.73% (active),96.3%,
O=C(CSc1nnc(-c2cccs2)n1-c1ccccc1)Nc1ccccc1F,52.7%,75.1%,84.4%,83.2%,89.3%,93.3%,57.7%,78.9%,,
C#C[C@]1(O)CC[C@H]2[C@@H]3CC=C4c5sc(Nc6cccc(F)c6)nc5CC[C@]4(C)[C@H]3CC[C@@]21C,-28.6% (active),-23.3% (active),24.1%,35.8%,10%,19.2%,5.77% (active),-57.6% (active),13.8%,
O=S(=O)(Oc1ccc(-c2cn3ccoc3n2)cc1)c1cccc(C(F)(F)F)c1,95.6%,103%,96.3%,95.2%,101%,95.2%,86.5%,94.7%,,
CS(=O)(=O)c1nccc(-c2c(-c3cccc(OCc4ccc(Cl)c(C(F)(F)F)c4)c3)nc3sccn23)n1,-30.7% (active),95.8%,108%,58.6%,98.3%,86.5%,87.5%,-75.9% (active),,
Brc1ccc2[nH]cc(-c3nn4cc(-c5nccs5)nc4s3)c2c1,10.2%,40.9%,-1.58% (active),61.1%,61.3%,9.64% (active),79.3%,8.86% (active),49.6%,
NCCNC(=O)c1cccc(COc2ccccc2NC(=O)c2cc(Br)c(Br)[nH]2)c1,72.7%,101%,94.1%,71.1%,77.5%,82.1%,96.8%,,102%,98.9
CCCCc1nc2c(N)nc3ccccc3c2n1Cc1ccc(OC)cc1,58.3%,32.9%,66.2%,76%,67.9%,43.5%,68.2%,75%,90.2%,
CC1(C)CC[C@]23CC[C@]4(C)[C@H](CC[C@@H]5[C@@]6(C)CC[C@H](N)C(C)(C)[C@@H]6CC[C@]54C)[C@H]2[C@H]1OC3,-52.2% (active),20.2%,99.5%,47.3%,-47.9% (active),69.6%,94.6%,,103%,87.7
Cc1ccc2c(n1)C(=O)C(Cl)=C(Nc1ccc(C(=O)OC(C)(C)C)cc1)C2=O,-43.9% [9.25 µM] (active),100% [9.25 µM],83.8% [9.25 µM],83.8% [9.25 µM],83.5% [9.25 µM],72.1% [9.25 µM],87.1% [9.25 µM],-59.3% [9.25 µM] (active),82.5% [9.25 µM],
COc1ccc(C(=NNS(=O)(=O)c2ccc(C)cc2)c2ccccc2)cc1OC,96.6%,103%,90.4%,94.6%,96.1%,93%,70.3%,,108%,97.6
CCOC(=O)C1=C(C)NC(C)=C(C(=O)OC(C)C)C1c1cccc(C#N)c1 (stereo not given),99.1%,108%,84.5%,101%,100%,87.2%,93.3%,95.2%,105%,
CC[C@]12CC(C(=O)OC)=C3Nc4ccccc4[C@@]34CCN(C14)[C@@H]1c3cc4c(cc3O[C@@H]1[C@H]2O)NC1=C(C(=O)OC)C[C@@]2(CC)C3N(CC[C@@]143)C[C@H]1O[C@H]12 (stereo not given in full),3.59% (active),12.2%,-4.96% (active),14.2%,19.2%,10.1%,8.9% (active),-64.6% (active),20.7%,
CCc1nnc(NC(=O)c2cc(-c3ccc(Cl)cc3Cl)oc2C)s1,70.5%,89.7%,94%,79.7%,29.5%,,73.2%,74.4%,102%,97.8
CCc1cccc2c3c(sc12)C(c1ccc(F)cc1)C(C#N)=C(/N=C/c1ccc(Cl)cc1)O3 (stereo not given),12.9%,-18.9% (active),34.8%,27.1%,14.5%,,23.8%,30.3%,61.9%,32.4
COc1ccc2c(c1)c(-c1nn3cc(-c4ccncc4)nc3s1)cn2C,60.7%,79.2%,29.6%,86.1%,83%,,68.7%,65.9%,114%,86.3
